Assay results taken from PubChem BioAssay AID624417 (National Center for Advancing Translational Sciences (NCATS), 2012).
Screen size: about 410,000 compounds; about 6,400 (1.6%) were called active. Where a call stands in place of a potency, no number is given. About 20% were inconclusive and are not listed. The sample holds actives, similar compounds and a random draw of the others, so the mix is not that of the screen. Calls come from the whole dose curve; as a rule, active = well fitted inhibition curve with a large enough effect; inconclusive = small, poorly fitted or top-dose-only effect; inactive = no such curve, though single readings can be large or run the other way.

molecular target: Glucagon-like peptide 1 receptor (Homo sapiens) (UniProt P43220); experiment: qHTS of GLP-1 Receptor Inverse Agonists (Inhibition Mode); details: HEK293 GLP-1R CRE-luciferase, luminescence, 24 h, GLP-1R form is constitutively active; series mostly up to 38.3 µM; note: nearly all actives have a fitted effect of over 55% in size
Source text: The overall goal of this project was to develop a novel assay for discovering small molecule ligands for class B1 G protein-coupled receptors (GPCRs). Very few agonists (or inverse agonists in inhibition mode) with generally weak activity for this entire group of physiologically important receptors are known to date. To establish proof-of-principle that this critical bottleneck can be overcome with a suitable screening approach, our studies focused on the class B1 receptor for glucagon-like peptide-1 (GLP-1R), a potential therapeutic target for diabetes and neurodegenerative disease. The assay was developed using a cell-based functional readout. Toward this goal, stably transfected HEK293 cell clones were established that co-express (i) a cAMP-responsive luciferase reporter gene, and (ii) constitutively active GLP-1R that upon ligand interaction inhibit (inverse agonists) the luciferase activity. In addition, two control cell lines were developed: (i) one that express only the cAMP-responsive reporter gene to enable initial exclusion of GLP-1R independent effects of candidate probes; and (ii) one with the reported gene cloned with another constitutively active orphan receptor GPR119 to enable exclusion of GLP-1R independent inhibitor effects of candidate inverse agonists. To that end, this assay was optimized for 1536-well format and screened against the MLSMR. […] NIH Molecular Libraries Probe Production Network [MLPCN] NIH Chemical Genomics Center [NCGC] Grant: NS064851 PI Name: Martin Beinborn, Tufts Medical Center
Six ul of cell suspension (200 cells/uL in DMEM + 10% Nu serum + 1% pen-strep) is dispensed in a white solid 1536-well plate. The plates are incubated for 12 hours at 37 deg C at 5% CO2 followed by addition of 23 nL compounds. After 24 hr incubation at 37 deg C and 5% CO2, 3 uL of luciferase assay detection reagent is added. A luminescence read is obtained on the PerkinElmer Viewlux after 12 min incubation at room temperature.
Potency is the fitted concentration of half-maximal effect.

Sequence of Glucagon-like peptide 1 receptor (Homo sapiens) (P43220 whole entry, looked up): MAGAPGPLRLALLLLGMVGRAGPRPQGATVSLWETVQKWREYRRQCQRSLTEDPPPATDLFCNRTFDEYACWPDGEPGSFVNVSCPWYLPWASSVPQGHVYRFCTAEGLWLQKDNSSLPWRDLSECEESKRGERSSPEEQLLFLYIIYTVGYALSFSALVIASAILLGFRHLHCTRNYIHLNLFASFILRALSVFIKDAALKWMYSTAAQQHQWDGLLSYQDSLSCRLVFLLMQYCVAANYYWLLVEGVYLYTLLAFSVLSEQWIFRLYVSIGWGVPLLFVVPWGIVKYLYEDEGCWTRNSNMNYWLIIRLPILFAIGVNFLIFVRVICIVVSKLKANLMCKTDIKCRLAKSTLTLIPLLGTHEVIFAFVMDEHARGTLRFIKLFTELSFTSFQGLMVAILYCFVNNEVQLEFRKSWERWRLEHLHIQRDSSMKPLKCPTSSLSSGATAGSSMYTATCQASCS

| Structure (SMILES) | Potency |
| --- | --- |
| O=C(c1ccc(-c2ccccc2)cc1)C1CCCN(C(=O)c2cncs2)C1 (configuration not stated) | inactive |
| Cc1ccc(C)c(OCC(=O)NNC(=O)C2CCC2)c1 | inactive |
| CC1(C(=O)NS(=O)(=O)c2cccc(F)c2)CCN1C(=O)Cc1ccc(Cl)cc1Cl (configuration not stated) | inactive |
| COc1ccc(OC)c(C(=O)NC2CCCc3c2cnn3-c2cc(C)cc(C)c2)c1 (configuration not stated) | 10 µM (active) |
| CCc1nc2ccc(C(=O)NC3CCN(Cc4ccccc4)CC3)cn2c1N(CC)CCOC | inactive |
| Cc1ccc(S(=O)(=O)N[C@H]2CCC[C@@H]2O)cc1 | inactive |
| CCOc1ccc(/C=N/NC(N)=S)cc1 | inactive |
| O=C(Nc1ccc(F)cc1)C(CCc1ccccc1)N1CCN(CC(=O)N2CCCC2)CC1 (configuration not stated) | inactive |
| CC(C)(C)OC(=O)Nc1ccc([C@@H](NC(=O)OC(C)(C)C)C(=O)OC(C)(C)C)cc1 | inactive |
| CCC(C(=O)NC(C)(C)C)n1c(-c2ccccc2)nc2ccccc21 (configuration not stated) | inactive |
| C[C@@H]1CN([C@H](C)CO)C(=O)CCCn2cc(nn2)CO[C@H]1CN(C)S(=O)(=O)c1ccc(Oc2ccccc2)nc1 | inactive |
| CCNC(=O)C1(C)CCN(C(=O)c2ccccc2)C1 (configuration not stated) | inactive |
| CCCCNC(=O)OC1CC2CC1[C@H]1CCCCN1C2=O (some centres not stated) | inactive |
| Cc1cc(C(C)(C)C)oc1C(=O)N(CC(=O)NC1CCCC1)Cc1ccc(Cl)cc1 | 7.08 µM (active) |
| Cc1[nH]c2ccccc2c1C(=O)CSCC(=O)O | inactive |
| COC(=O)Cc1ccc(OC2(C)CCN(Cc3ccc4c(c3)OCCO4)C2)cc1 (configuration not stated) | inactive |
| CO[C@@H]1CN(C)C(=O)c2cc(NC(=O)Nc3cc(F)ccc3F)ccc2OC[C@H](C)N(C(=O)c2ccccn2)C[C@@H]1C | inactive |
| CSc1ncccc1C(=O)NCC(c1ccco1)N1CCCCC1 (configuration not stated) | inactive |
| Cn1c(NCc2cccnc2)nc2cc(-c3ccc(F)cc3)sc2c1=O | inactive |
| COc1ccc(S(=O)(=O)N(C)C)cc1NC(=O)COC(=O)c1n[nH]c2ccccc12 | inactive |
| Cc1nnc(SC(C)C(=O)c2c[nH]c3ccccc23)n1C1CC1 (configuration not stated) | inactive |

| Structure (SMILES) | Potency |
| --- | --- |
| O=C(NCc1ccccc1)C1=C[C@@H](C2CCCCC2)C[C@@H](OCc2ccc(CO)cc2)O1 | 10 µM (active) |
| COc1cc(C(=O)N2CCOC23CCN(Cc2ccccc2)CC3)cc(OC)c1OC | inactive |
| Cc1ccc(C(=O)Nc2ccc(C(=O)O)cc2)cc1S(=O)(=O)Nc1ccccc1 | inactive |
| CCNC(=O)C1(C)CCN(Cc2ccc(C(=O)OCC)o2)C1 (configuration not stated) | inactive |
| Cc1ccc(NC(=S)N/N=C2/CCCc3c(C)cc(C)cc32)cc1 | inactive |
| O=c1cc(CN2CCN(c3cccc(Cl)c3)CC2)c2cc3c(cc2o1)CCCC3 | inactive |
| COC(=O)c1sccc1S(=O)(=O)N(CC(=O)Nc1ccc(C)c(F)c1)c1ccc(C)c(C)c1 | 8.91 µM (active) |
| Cc1ccc(C(C)C)cc1OCCN1CCCC1 | inactive |
| CN1/C(=c2/s/c(=C3/C(=O)N(c4ccccc4)NC3=Nc3ccccc3)n(C)c2=O)C(C)(C)c2ccccc21 | 1.41 µM (active) |
| O=C(Nc1sc2c(c1C(=O)O)CCC2)c1ccccc1F | inactive |
| O=C(Cc1ccc([N+](=O)[O-])cc1)NCCS(=O)(=O)N1CCN(c2ccccc2)CC1 | inactive |
| COc1cccc(N(CC(=O)N2CCc3ccccc3C2)S(C)(=O)=O)c1 | inactive |
| CCC1NC(=O)c2cccnc2-n2c1nc1ccc(C)cc1c2=O (configuration not stated) | inactive |
| O=C(Nc1ccccc1N1CCCC1)c1ccc2ccccc2c1 | inactive |
| CC(=O)Nc1cccc(-c2cc3nc(NCc4cccnc4)n(C)c(=O)c3s2)c1 | inactive |
| COc1ccccc1-c1sc2ccccc2c1-c1ccc(Br)nc1 | 10 µM (active) |
| CCN(Cc1ccncc1)C(=S)Nc1ccccc1C | inactive |
| COc1ccc(/C=C/C(=O)Nc2ccc(C34CC5CC(CC(O)(C5)C3)C4)cc2)cc1OC | inactive |
| CS(=O)(=O)N1CCCCC1c1cc(C(=O)NCc2ccccc2)no1 (configuration not stated) | inactive |
| CCNC(=O)CCc1nc(-c2ccc(C(C)(C)C)cc2)no1 | 7.94 µM (active) |
| CCOc1ccc(CCNC(=O)COC(=O)c2ccc(C)c(S(=O)(=O)N3CCOCC3)c2)cc1OCC | inactive |

| Structure (SMILES) | Potency |
| --- | --- |
| O=C(COc1ccc(Cl)cc1)N(Cc1ccco1)Cc1ccco1 | 10 µM (active) |
| CCCOc1ccc(NC(=O)CC2C(=O)N(c3ccccc3)C(=O)N2Cc2ccco2)cc1 (configuration not stated) | inactive |
| Cc1ccc(C(C)C)cc1OCC(=O)Nc1ccccc1N1CCCC1 | 2.51 µM (active) |
| COc1ccc(CNC(=O)Cn2nnc(-c3ccccc3F)n2)cc1 | inactive |
| CCOc1ccc(CCN2C(=O)C(=O)N([C@@H](Cc3ccc(O)cc3)CN3CCC[C@H]3CN3C(=O)C(=O)NC[C@@H]3CC(C)C)C[C@@H]2Cc2ccccc2)cc1 | inactive |
| COc1ccc(NC(=O)c2c(C)oc3c2CCCC3)cc1 | inactive |
| COc1ccc(-c2cc(NC=O)c3ncc(-c4ccccc4)n3c2)cc1OC | inactive |
| COC(=O)Nc1nc2ccc(Sc3ccccc3)cc2[nH]1 | 1.12 µM (active) |
| COCCNC(=S)N/N=C/c1c(C)[nH]c2ccccc12 | inactive |
| CCc1ccc(OCC(=O)NCC(c2ccc(Cl)cc2)N2CCCCC2)cc1 (configuration not stated) | 8.91 µM (active) |
| O=C(NCCO)c1cccc(-c2cccc3nccn23)c1 | inactive |
| COc1ccc(CNC(=O)[C@H](Cc2c[nH]c3ccccc23)NC(C)=O)cc1OC | inactive |
| CCc1ccccc1NC(=O)CCOc1ccccc1 | inactive |
| COc1ccccc1C(CNC(=O)c1cccc(NS(=O)(=O)c2ccc(Br)cc2)c1)N(C)C (configuration not stated) | 10 µM (active) |
| Cc1c(Cl)cccc1NC(=S)NCc1ccc2c(c1)OCO2 | inactive |
| CC(C)(C)S(=O)N1Cc2cc(C(=O)NCCCN3CCOCC3)nc(-c3cccc(-c4cc5ccccc5o4)c3)c2[C@H]1CCO (some centres not stated) | inactive |
| CC(C)(O)C1=C[N+](=O)CC=C1 | inactive |
| CC(=O)Nc1ccc(NC(=O)CSCc2cnn(-c3ccccc3)c2-n2cccc2)cc1 | inactive |
| COc1ccc(C(O)c2nc(-c3ccc4c(c3)OCO4)cs2)cc1 (configuration not stated) | inactive |
| CC1CCCCN1S(=O)(=O)c1ccc(S(=O)(=O)N(CC(=O)Nc2ccccc2)Cc2cccs2)cc1 (configuration not stated) | 11.2 µM (active) |
